“And” between values parts separate entries of the source, which are not always exact repeats. Identical values can stand only once. Records with an inconclusive call do not appear. The source made the active and inactive calls.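 The calls were made as follows, unless noted: active = normalized viability below 100% at a tested concentration; inactive = the rest.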
Assays:
[1] = viability loss in pontine glioma line – cell-based, SU-DIPG-XVII, MIPE5.0, CellTiter-Glo, qHTS, dose response (AID 1347060; cut-off not given, nearly all actives have AC50 up to about 26 µM;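 as to AC50: cells exposed to compound for 48 hours before viability readout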); conditions: CellTiter-Glo ATP luminescence
[2] = viability loss in pontine glioma line – cell-based, SU-DIPG-XIII, MIPE5.0, CellTiter-Glo, qHTS, dose response (AID 1347064; cut-off not given, nearly all actives have AC50 up to about 23 µM;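 as to AC50: cells exposed to compound for 48 hours before the viability read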); conditions: CellTiter-Glo ATP luminescence
[3] = viability loss in pontine glioma line – cell-based, SU-DIPG-IV, MIPE4.0, CellTiter-Glo, qHTS, dose response (AID 1347063; cut-off not given, nearly all actives have AC50 up to about 30 µM;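 also: compound exposure lasted 48 hours before the viability readout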); conditions: CellTiter-Glo ATP luminescence
[4] = viability loss in pontine glioma line – cell-based, SU-DIPG-XXV, MIPE5.0, CellTiter-Glo, qHTS, dose response (AID 1347065; cut-off not given, nearly all actives have AC50 up to about 26 µM;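 also: cells exposed to compound for 48 hours before ATP readout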); conditions: CellTiter-Glo ATP luminescence
[5] = compounds altering HSF1 focus formation in cells – imaging, Selleck Cancer Library (AID 1347162; in the data active = plate-normalised HSF1 focus index below about 0.46); conditions: human cells, HSF1 nuclear foci imaging, at 10 µM; SSMD: measured here: HSF1 foci SSMD mean; cell count: measured here: cell number; plate-normalised HSF1 focus index: stronger effect = lower value
[6] = JHH-DIPG-1 glioma cell viability, MIPE5.0 library, CellTiter-Glo luminescence, qHTS (AID 1347067; cut-off not given, nearly all actives have AC50 up to about 26 µM;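 also: cells exposed to compound for 48 hours before readout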); conditions: JHH-DIPG-1 glioma viability, CellTiter-Glo ATP luminescence
[7] = growth inhibition of DIPG cells – cell-based, MIPE5.0 library, qHTS (AID 1347068; cut-off not given, nearly all actives have IC50 up to about 30 µM;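 as to IC50: cells exposed to compound for 48 hours before viability readout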); conditions: SU-DIPG-XXV viability
[8] = drug combination growth inhibition, ovarian cancer – cell-based, oncology-focused library, rucaparib conditional, profiling panel (AID 1508598); conditions: patient-derived ovarian cancer cells, CellTiter-Glo viability, 144 h, stronger effect = lower value
[9] = viability loss with induced miR-34 in A549 – imaging, A549 dox-inducible miR-34, nuclei and caspase counts, primary screen (AID 1347080;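 active = compounds whose cell count with miR-34 switched on is under 0.7 times the count with it off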); conditions: A549 miR-34 inducible, Hoechst nuclei count, 48 h
[10] = MELAS cybrid and Rieske KO viability enhancers – cell-based, MELAS cybrids, Rieske KO mouse fibroblasts, CellTiter-Glo, primary screen (AID 1508586;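 active = mean z-score across replicates of 1.96 or higher in either the MELAS or the Rieske mutant cell line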;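 also: z relative to plate mean and SD of compound and empty wells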); conditions: low glucose
[11] = growth inhibition of DIPG cells – cell-based, MIPE4.0 library, CellTiter-Glo luminescence, qHTS (AID 1347066; cut-off not given, nearly all actives have AC50 up to about 30 µM;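 also: cells exposed to compound for 48 hours before readout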); conditions: SU-DIPG-VI viability, CellTiter-Glo ATP luminescence
[12] = P. berghei load reduction in hepatocytes – cell-based, HepG2, luciferase luminescence, HepG2 viability, primary screen (AID 624349; in the data active = parasite load remaining mostly below about 12%, no sharp cut-off; inactive = mostly above about 10%;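 also: 100% = mean of DMSO negative control wells on the same plate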); conditions: P. berghei liver stage in HepG2, luciferase luminescence, concentration not given here; parasite load remaining: stronger effect = lower value; viability: measured here: HepG2 viability without parasites
[13] = at 0.000305 µM, OCI-C5x cells, with rucaparib 10 µM, 100% = cells with rucaparib alone
[14] = at 0.000305 µM, OCI-C5x cells, without rucaparib
[15] = at 0.000305 µM, OCI-P5x cells, with rucaparib 20 µM, 100% = cells with rucaparib alone
[16] = at 0.000305 µM, OCI-P5x cells, without rucaparib
[17] = at 0.00122 µM, OCI-C5x cells, with rucaparib 10 µM, 100% = cells with rucaparib alone
[18] = at 0.00122 µM, OCI-C5x cells, without rucaparib
[19] = at 0.00122 µM, OCI-P5x cells, with rucaparib 20 µM, 100% = cells with rucaparib alone
[20] = at 0.00122 µM, OCI-P5x cells, without rucaparib
[21] = at 0.00488 µM, OCI-C5x cells, with rucaparib 10 µM, 100% = cells with rucaparib alone
[22] = at 0.00488 µM, OCI-C5x cells, without rucaparib
[23] = at 0.00488 µM, OCI-P5x cells, with rucaparib 20 µM, 100% = cells with rucaparib alone
[24] = at 0.00488 µM, OCI-P5x cells, without rucaparib
[25] = at 0.0195 µM, OCI-C5x cells, with rucaparib 10 µM, 100% = cells with rucaparib alone
[26] = at 0.0195 µM, OCI-C5x cells, without rucaparib
[27] = at 0.0195 µM, OCI-P5x cells, with rucaparib 20 µM, 100% = cells with rucaparib alone
[28] = at 0.0195 µM, OCI-P5x cells, without rucaparib
[29] = at 0.0781 µM, OCI-C5x cells, with rucaparib 10 µM, 100% = cells with rucaparib alone
[30] = at 0.0781 µM, OCI-C5x cells, without rucaparib
[31] = at 0.0781 µM, OCI-P5x cells, with rucaparib 20 µM, 100% = cells with rucaparib alone
[32] = at 0.0781 µM, OCI-P5x cells, without rucaparib
[33] = at 0.313 µM, OCI-C5x cells, with rucaparib 10 µM, 100% = cells with rucaparib alone
[34] = at 0.313 µM, OCI-C5x cells, without rucaparib
[35] = at 0.313 µM, OCI-P5x cells, with rucaparib 20 µM, 100% = cells with rucaparib alone
[36] = at 0.313 µM, OCI-P5x cells, without rucaparib
[37] = at 1.25 µM, OCI-C5x cells, with rucaparib 10 µM, 100% = cells with rucaparib alone
[38] = at 1.25 µM, OCI-C5x cells, without rucaparib
[39] = at 1.25 µM, OCI-P5x cells, with rucaparib 20 µM, 100% = cells with rucaparib alone
[40] = at 1.25 µM, OCI-P5x cells, without rucaparib
[41] = at 5 µM, OCI-C5x cells, with rucaparib 10 µM, 100% = cells with rucaparib alone
[42] = at 5 µM, OCI-C5x cells, without rucaparib
[43] = at 5 µM, OCI-P5x cells, with rucaparib 20 µM, 100% = cells with rucaparib alone
[44] = at 5 µM, OCI-P5x cells, without rucaparib
[45] = stronger effect = lower value, cell number ratio, induced over uninduced
[46] = measured here: relative caspase fold change +Dox/-Dox
[47] = measured here: total cells with miR-34 induction, stronger effect = lower value
[48] = measured here: total cells without miR-34 induction
[49] = MELAS cybrid survival, CellTiter-Glo 48 h, stronger effect = higher value
[50] = Rieske KO mouse fibroblast survival, CellTiter-Glo 72 h

C[C@@H]1Cc2c([nH]c3ccccc23)[C@@H](c2c(F)cc(/C=C/C(=O)O)cc2F)N1CC(C)(C)F
inactive: outcome [1] | outcome [2]

O=C1[C@H](Cc2ccc(O)cc2)N2C(=O)CCN(C(=O)NCc3ccccc3)[C@H]2CN1Cc1cccc2ccccc12
6950: cell count [5]
inactive: plate-normalised HSF1 focus index [5] 1.09
active: AC50 [1] 4.17 µM | AC50 [3] 3.72 µM | AC50 [4] 3.32 µM
1.66: SSMD [5]

O=C(CCCCCCC(=O)Nc1ccc([C@H]2O[C@@H](CSc3nc(-c4ccccc4)c(-c4ccccc4)o3)C[C@@H](c3ccc(CO)cc3)O2)cc1)NO
inactive: outcome [1] | outcome [4] | outcome [6] | outcome [7] | viability [8, 13] 114% | viability [8, 14] 141% | viability [8, 16] 111% | viability [8, 17] 112% | viability [8, 18] 131% | viability [8, 20] 114% | viability [8, 21] 115% | viability [8, 22] 132% | viability [8, 24] 108% | viability [8, 25] 112% | viability [8, 26] 130% | viability [8, 29] 112% | viability [8, 30] 139% | viability [8, 31] 102% | viability [8, 32] 106% | viability [8, 33] 116% | viability [8, 34] 137% | viability [8, 35] 104% | viability [8, 36] 109% | viability [8, 37] 110% | viability [8, 38] 139% | viability [8, 39] 106% | viability [8, 40] 116% | viability [8, 41] 128% | viability [8, 42] 158% | viability [8, 44] 108%
active: AC50 [3] 13.2 µM | viability [8, 15] 97.6% | viability [8, 19] 90.6% | viability [8, 23] 90% | viability [8, 27] 72% | viability [8, 28] 79.1% | viability [8, 43] 21.1%

Cc1cc(-c2nc3cc(F)ccc3s2)ccc1NC(=O)[C@@H](N)CCCCN
active: AC50 [1] 20.9 µM | AC50 [2] 20.9 µM

CC(C)(O)CC(=O)NCCn1ccc2ncnc(Nc3ccc(Oc4cccc(C(F)(F)F)c4)c(Cl)c3)c21
8120: cell count [9, 47]
0.647: fold change [9, 46]
inactive: fold change [9, 45] 0.965 | z-score [10, 49] -0.328
8420: cell count [9, 48]
0.83: z-score [10, 50]
active: AC50 [1] 18.6 µM | AC50 [3] 26.4 µM | AC50 [4] 26.3 µM | AC50 [6] 20.9 µM | IC50 [7] 23.5 µM

O=C(O)/C(S)=C/c1ccc(I)cc1
inactive: outcome [1] | outcome [2] | outcome [4]

CC(C)(C)NC(=O)c1cncn1C1CCN(c2ccc(-c3nnc(C(F)(F)F)o3)cn2)CC1
active: AC50 [1] 10.5 µM | AC50 [2] 5.9 µM | AC50 [4] 1.48 µM

CN1c2ccccc2C(=O)N2CCc3c([nH]c4ccccc34)C21 (configuration not stated)
active: AC50 [1] 2.95 µM | AC50 [4] 2.35 µM | AC50 [6] 5.25 µM
inactive: outcome [3] | outcome [11]

C[C@H]1Oc2cc(cnc2N)-c2c(nn(C)c2C#N)CN(C)C(=O)c2ccc(F)cc21
active: AC50 [1] 14.8 µM | AC50 [2] 10.5 µM | AC50 [4] 9.34 µM

CC(=O)Oc1cc2c(s1)CCN(C(C(=O)C1CC1)c1ccccc1F)C2 (configuration not stated)
inactive: outcome [1] | outcome [4] | outcome [6] | outcome [7] | fold change [9, 45] 0.891 and 0.933 | z-score [10, 49] -1.04 and -0.446
active: AC50 [3] 16.6 µM
0.621 and 0.805: fold change [9, 46]
-0.245 and 0.545: z-score [10, 50]
7600 and 7230: cell count [9, 47]
8520 and 7750: cell count [9, 48]

N#C/C(=C1/Nc2ccccc2S1)c1ccnc(OCc2ccc(CN3CCOCC3)cc2)n1
active: AC50 [1] 14.8 µM | AC50 [3] 0.0209 µM | AC50 [2] 14.8 µM | AC50 [11] 0.743 µM | AC50 [6] 20.9 µM

O=C1NC(=O)[C@@H](c2cn3c4c(cccc24)CCC3)[C@@H]1c1c[nH]c2ccccc12
active: AC50 [1] 1.05 µM | AC50 [3] 13.2 µM | AC50 [4] 1.48 µM | AC50 [11] 23.5 µM

Nc1ccn([C@@H]2O[C@H](CO)[C@@H](O)C2(F)F)c(=O)n1
10.5 and 7.93: z-score [10, 50]
2720: cell count [9, 48]
2200: cell count [9, 47]
190%: viability [12]
active: AC50 [1] 0.0186 µM | AC50 [3] 0.526 µM | viability [8, 14] 87.2% | viability [8, 15] 74.1% | viability [8, 16] 32.9% | viability [8, 17] 90.4% | viability [8, 18] 93.9% | viability [8, 19] 55.8% | viability [8, 20] 27% | viability [8, 21] 81% | viability [8, 22] 80% | viability [8, 23] 57.2% | viability [8, 24] 22.9% | viability [8, 25] 69.2% | viability [8, 26] 58.3% | viability [8, 27] 47.3% | viability [8, 28] 22% | viability [8, 29] 56.5% | viability [8, 30] 47.8% | viability [8, 31] 50.9% | viability [8, 32] 25.3% | viability [8, 33] 36.8% | viability [8, 34] 35.1% | viability [8, 35] 58.9% | viability [8, 36] 22.7% | viability [8, 37] 33.1% | viability [8, 38] 30.2% | viability [8, 39] 53.9% | viability [8, 40] 25.7% | viability [8, 41] 14.3% | viability [8, 42] 14.2% | viability [8, 43] 42.3% | viability [8, 44] 17.7%
2.54: fold change [9, 46]
inactive: parasite load remaining [12] 8.34% | outcome [11] | outcome [6] | outcome [7] | fold change [9, 45] 0.809 | viability [8, 13] 107%
0.323 and -0.775: z-score [10, 49]

— PubChem BioAssay
